# Assay outcomes deposited in PubChem by National Center for Advancing Translational Sciences (NCATS).
# A selection: hits, their analogues and other compounds. The true share with any hit is near 2.5%.
# Cruzain inh Det: blocks cruzain activity in presence of Triton detergent. P25779. purified cruzain, Z-FR-AMC fluorescence, 0.01% Triton. Potency, µM, inactives show max response, negative = inhibition, actives largely listed as inhibitors. 200,000 compounds, 0.43% hits;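 further: plate controls were neutral wells for no effect and buffer without enzyme for full effect; nearly all actives have a fitted effect of over 40% in size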
# Target sequence (P25779 123-467 limits assumed): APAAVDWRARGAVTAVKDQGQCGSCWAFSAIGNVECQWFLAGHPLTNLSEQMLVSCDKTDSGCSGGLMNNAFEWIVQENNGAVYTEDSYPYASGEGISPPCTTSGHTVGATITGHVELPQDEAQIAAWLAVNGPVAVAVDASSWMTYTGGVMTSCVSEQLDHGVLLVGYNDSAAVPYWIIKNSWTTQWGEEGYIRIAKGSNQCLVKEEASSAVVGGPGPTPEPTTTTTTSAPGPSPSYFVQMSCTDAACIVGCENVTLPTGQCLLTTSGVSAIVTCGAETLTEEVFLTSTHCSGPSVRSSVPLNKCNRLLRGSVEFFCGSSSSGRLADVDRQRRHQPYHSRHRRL
#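 In this qHTS format, compounds are incubated with 1.5 nM cruzain for 15 min at room temperature before 2 uM Z-FR-AMC is added. Release of AMC is followed at 360/450 nm, and progress is taken as the 60 s fluorescence difference.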
# Cruzain inh noDet: cruzain (T. cruzi) inhibition without detergent. 200,000 compounds, 2.3% hits. P25779. Potency, µM, without a hit: max response, negative = inhibition, actives largely listed as inhibitors. purified cruzain, Z-FR-AMC fluorescence, no detergent;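 further: plate controls were enzyme without inhibitor for no effect and buffer without enzyme for full effect; nearly all actives have a fitted effect of over 40% in size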
#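 Detergent-free condition (0.00005% Triton X-100) in acetate buffer pH 5.5 with DTT. 1.5 nM enzyme and compound were pre-mixed 15 min, then 2 uM Z-FR-AMC substrate added; reaction progress from fluorescence change between first and third reads (60 s).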
# * hit, by the source's call; ? = inconclusive. The call rests on the fitted dose curve; in most records, active means well fitted curve in the direction sought with a large enough effect; inconclusive means small, poorly fitted or top-dose-only effect, or another doubt; inactive means no such curve, though single readings can be large; an effect the other way counts as inactive or inconclusive. Potency means the concentration at half of the fitted maximal effect.
SMILES,Cruzain inh Det,Cruzain inh noDet
Cc1ccc(S(=O)(=O)NCCc2nnc3ccc(SCc4ccccc4F)nn23)cc1,-5%,?
CCOC(=O)c1ccc(NS(=O)(=O)c2ccc3[nH]c4c(c3c2)CCCCC4)cc1,-4%,?
O=C(COc1cc(O)c2c(=O)cc(-c3ccccc3)oc2c1)c1ccccc1,-2%,?
CCC(=O)OC1=C(C(C)=O)N(Cc2ccccc2)S(=O)(=O)c2ccccc21,-9%,-4%
CCc1cc2c(=O)c(-c3cnn(-c4ccccc4)c3)c(C)oc2cc1OCC(=O)Nc1cccc(C)c1,-2%,?
C[C@H]1CC[C@@]2(NC1)O[C@@H]1C[C@@H]3[C@@H]4CC=C5C[C@@H](O)CC[C@]5(C)[C@@H]4CC[C@]3(C)[C@H]1[C@@H]2C,-3%,-6%
Cc1ccc(-c2nc(S(=O)(=O)c3ccccc3)c(N3CCN(c4ccccc4)CC3)o2)cc1,-1%,-9%
Cc1cc(=O)oc2cc(O)c(CN(C)CC(=O)O)cc12,-7%,2%
O=C(COc1ccccc1F)Nc1ccc2nc(SCC(=O)N3CCOCC3)sc2c1,-13%,?
CC(C)CCNC(=O)CCCOc1ccccc1,4%,0%
Cc1cc(C(=O)CSc2nnnn2-c2ccccc2)c(C)n1-c1ccc2c(c1)OCO2,-3%,3.2µM*
Cc1ccc(C)c(NC(=O)C(Sc2ncnc3ccccc23)c2ccccc2)c1 (stereo unspecified),2%,0%
CCN(c1ncnc2c1cnn2-c1cc(Cl)ccc1C)C1CCCCC1,1%,-1%
Cc1ccc(-c2noc(CN(C3CCCCC3)S(=O)(=O)c3ccc(F)cc3)n2)cc1,-6%,-20%
CCCc1ccc(C2Sc3ccccc3NC3=C2C(=O)c2ccccc23)cc1 (stereo unspecified),-3%,7.9µM*
Cc1c(C(=O)N2CCC(C)CC2)c(S(=O)(=O)Nc2cccc(C(F)(F)F)c2)c(C)n1C,-5%,?
CCN(c1ccc(Cl)cc1)S(=O)(=O)c1nnc(NC(=O)C2CCCCC2)s1,-2%,1%
CCOc1cc(C2Nc3cccc4cccc(c34)N2)ccc1O,-2%,16µM*
CC(C)(C)C(=O)Nc1cc(-c2cccc(Br)c2)nn1-c1ccccc1,-2%,11%
N#Cc1c(C(F)(F)F)cc(-c2cccs2)nc1SCC(=O)Nc1cccc(C(F)(F)F)c1,0%,9%
Cc1ccc(CSc2nc(=O)c3c(C)cc(C)nc3n2C2CC2)cc1,-2%,2%
Cc1ccc(NC(=O)c2ccc(OC(=O)c3cc4ccccc4o3)cc2)cc1,-2%,7.9µM*
COc1ccc(Oc2nc(Oc3ccc(OC)cc3)nc(Oc3ccc(OC)cc3)n2)cc1,2%,3.2µM*
O=C1NC(=S)S/C1=C\c1ccc(SCc2ccccc2)o1,-22%,-16%
CC1(C)N=C(N)N=C(N)N1c1cccc(CSc2ccccc2)c1,-2%,-7%
SMILES,Cruzain inh Det,Cruzain inh noDet
Cc1ccc(NC(=O)c2oc3ccc(S(=O)(=O)N4CCC5(CC4)OCCO5)cc3c2C)c(C)c1,-1%,?
COC(=O)c1c(NC(=O)c2ccc(Br)s2)sc2c1CCC2,-6%,10µM*
CN(C)CCNC(=O)c1cc2c(s1)-c1ccccc1OC2,?,10µM*
COc1ccc(OC)c(NC(=S)N(CCc2c(C)[nH]c3ccc(C)cc23)Cc2cccs2)c1,-2%,25µM*
CCCC(=O)N1c2nc(-c3ccco3)nn2C2(CCCCC2)[C@@H]2CCCC[C@@H]21,-2%,-3%
O=c1c(CCc2ccccc2)nc2cncnc2n1Cc1ccccc1Cl,-5%,3.2µM*
COC(=O)c1c(NS(=O)(=O)c2ccc3ccccc3c2)sc2c1CCCC2,1%,?
Cc1ccccc1Cc1c(C)nc2c(C(=O)NCc3ccc4c(c3)OCO4)cnn2c1C,-18%,-23%
S=C=Nc1cccc2ccccc12,-3%,-28%
COc1cc(OC)c(NC(=O)CC(c2cccs2)N2Cc3ccccc3C2=O)cc1Cl (stereo unspecified),-4%,-28%
COc1ccc(Cl)cc1-c1ccc(C(=O)O)o1,-2%,-2%
Cc1ccc(C(=O)Nc2ccc(C(=O)/C=C/c3cccs3)cc2)cc1,9%,25µM*
Nc1nc(-c2ccccc2)cc(-c2ccccc2O)n1,-12%,-17%
Cc1cccc(-n2ncc(C(=O)N3CCN(Cc4ccccc4)CC3)c2C2CCN(C(=O)OC(C)(C)C)CC2)c1,-4%,?
Cc1cc(C)cc(-n2ccnc2SCC(=O)Nc2ccc3c(c2)OCO3)c1,-7%,-16%
Cc1ccccc1Nc1nc(-c2sc(NC(=O)c3ccc([N+](=O)[O-])cc3)nc2C)cs1,6%,10µM*
Cc1ccc(-n2nnnc2SCC(=O)Nc2ccc3c(c2)OCCO3)cc1C,-5%,-5%
COc1ccc(C2CC(=O)c3cc(-c4nc(-c5ccc(Cl)cc5)c(C)s4)c(=O)[nH]c3C2)cc1 (stereo unspecified),-4%,-4%
CC(=O)C1=C(C)NC(SCC(=O)c2ccc(F)cc2)=C(C#N)C1c1ccco1 (stereo unspecified),-17%,-17%
Cc1ccc(S(=O)(=O)CC(=O)Nc2nc3c(C)cc(C)cc3s2)cc1,-7%,13µM*
CCC1CCCCN1CCCNC(=O)c1ccc2c(c1)N(Cc1ccccc1F)C(=O)c1ccccc1S2(=O)=O (stereo unspecified),2%,13%
Cc1ccc(C)c(N2CCN(C(=O)CCc3nnc4n(C)c(=O)c5ccccc5n34)CC2)c1,0%,11%
Cc1ccc2c(CC(=O)Nc3ccc(S(=O)(=O)N4CCCCC4C)cc3)coc2c1 (stereo unspecified),-6%,25µM*
O=C(CNC(=O)c1ccc(Br)cc1)NCCc1nc2ccccc2[nH]1,-9%,8%
O=C(Nc1ccc(-c2nc3ccccc3o2)c(O)c1)c1cc(Cl)ccc1Cl,0%,12%
SMILES,Cruzain inh Det,Cruzain inh noDet
Cc1cc(C(=O)CSc2nnc(-c3cccc(F)c3)n2N)c(C)n1Cc1ccc2c(c1)OCO2,0%,20µM*
CC(=O)c1cccc(S(=O)(=O)N2CCN(c3ccccc3F)CC2)c1,-5%,-6%
Cc1ccccc1OCCC(=O)NCCc1ccc(S(N)(=O)=O)cc1,0%,9%
COc1cccc(/C=C/c2nc(C#N)c(NCCN(C)C)o2)c1,25µM*,20µM*
Cc1ccc(C(=O)c2no[n+]([O-])c2C(=O)c2ccc(C)cc2)cc1,?,25µM*
CC(C)(C)C(=O)NCCCc1nc2ccccc2n1CCCOc1ccc(Cl)cc1,-5%,?
CC[n+]1c(/C=C/C=C/N(C(C)=O)c2ccccc2)sc2ccccc21,-4%,20µM*
Cn1c(C(=O)Nc2ccc3c(c2)OCO3)cc2sccc21,-6%,25µM*
C/C(=N\NC(=O)c1cc(Cl)ccc1O)c1ccc(Br)s1,-6%,10µM*
Cc1ccc(-c2nc(CCNC(=O)C(=O)Nc3ccc(C)c(Cl)c3)cs2)cc1,0%,-2%
CCc1nn(-c2cc(Oc3ccccc3)nc(-c3ccccc3)n2)c(N)c1C#N,-6%,3.2µM*
COc1ccc(/C=C(\C#N)C(=O)Nc2cc(S(=O)(=O)N3CCCCC3)ccc2N2CCCCC2)cc1,-2%,4µM*
Cc1ccccc1Nc1nc(-c2sc(NC(=O)c3ccccc3)nc2C)cs1,-5%,13µM*
